Screens from PubChem.
The list is not random: actives were taken first. Their share in the collection is about 4.1%.
IDE inh – inhibitors of human insulin-degrading enzyme in cells | P14735 | HEK cells, FAbetaB cleavage, fluorescence polarization | inhibition, % at 5.59 µM | 0.41% of 320,000 active | AID 434962;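 active means percent inhibition above the average of all tested compounds plus 3 SD, set per screening campaign, cut at about 16% in these data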;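 further: IDE supplied by intact live HEK cells; FP after avidin binding of uncleaved biotin substrate so inhibition keeps polarization high; 0% = DMSO wells and 100% = 60 µM reference IDE inhibitor Ii1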
Target sequence (P14735 whole entry, looked up): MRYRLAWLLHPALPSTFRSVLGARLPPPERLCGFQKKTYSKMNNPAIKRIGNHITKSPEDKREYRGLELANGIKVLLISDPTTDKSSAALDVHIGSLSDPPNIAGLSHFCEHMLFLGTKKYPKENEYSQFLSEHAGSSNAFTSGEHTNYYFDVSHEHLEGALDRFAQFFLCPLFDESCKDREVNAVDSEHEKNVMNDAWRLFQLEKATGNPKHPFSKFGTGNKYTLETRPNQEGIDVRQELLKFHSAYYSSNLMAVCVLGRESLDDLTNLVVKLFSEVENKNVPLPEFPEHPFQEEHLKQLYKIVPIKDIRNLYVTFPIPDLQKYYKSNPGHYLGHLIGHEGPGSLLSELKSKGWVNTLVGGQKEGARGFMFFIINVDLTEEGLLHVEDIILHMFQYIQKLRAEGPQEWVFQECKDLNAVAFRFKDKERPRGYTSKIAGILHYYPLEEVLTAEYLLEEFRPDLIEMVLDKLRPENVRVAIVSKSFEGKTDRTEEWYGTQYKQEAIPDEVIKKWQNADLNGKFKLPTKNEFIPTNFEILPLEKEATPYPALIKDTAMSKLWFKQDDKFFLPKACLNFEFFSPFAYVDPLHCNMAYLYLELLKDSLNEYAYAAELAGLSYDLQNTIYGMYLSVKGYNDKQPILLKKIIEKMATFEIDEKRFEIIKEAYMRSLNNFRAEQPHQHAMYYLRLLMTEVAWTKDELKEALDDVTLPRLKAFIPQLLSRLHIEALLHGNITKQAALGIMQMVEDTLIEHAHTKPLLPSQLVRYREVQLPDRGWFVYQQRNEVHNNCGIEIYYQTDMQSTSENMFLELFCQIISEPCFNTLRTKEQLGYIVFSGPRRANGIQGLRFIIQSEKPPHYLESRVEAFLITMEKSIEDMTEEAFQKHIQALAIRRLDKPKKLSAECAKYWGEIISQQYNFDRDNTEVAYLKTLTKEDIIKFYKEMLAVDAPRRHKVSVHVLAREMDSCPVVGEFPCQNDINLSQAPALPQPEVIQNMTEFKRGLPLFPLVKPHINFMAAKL
PolyA inhibitor – blocks polyadenylation in yeast reporter cells. activity score, % at 12 µM. S. cerevisiae SKY197-pL101 polyadenylation reporter, beta-gal luminescence; efflux-impaired pdr1/pdr3 knockout yeast; score 100 = 6 SD above DMSO. 0.02% of 300,000 active. AID 1875;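 active means lowest replicate activity score at least 50, where 100 means six control SD above control mean; inconclusive means lowest score under 50 but half or more replicates reach 50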;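 further: yeast exposed to compound for 9 h at 30 °C; higher score means more reporter readthrough which indicates perturbed polyadenylation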
IDE cell activ – activators of human insulin-degrading enzyme in cells; 0.073% of 340,000 active; HEK cells, FAbeta-B cleavage, fluorescence polarization; 0% vehicle, 100% cell-free pure enzyme wells; P14735; AID 493087; activation, % at 5.96 µM;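 active means activation above the mean of all tested compounds plus 3 SD, set per screening campaign, cut at about 17% in these data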
PfM18AAP inh – blocks P. falciparum M18 aspartyl aminopeptidase. recombinant PfM18AAP, H-Glu-NHMec fluorogenic cleavage. inhibition, % at 7.35 µM. 1.2% of 290,000 active;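 active means inhibition above the campaign mean inhibition over all tested compounds plus 3 SD, cut at about 28% in these data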;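 further: 0% = plate median of test compound wells and 100% = 2 mM ZnCl2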
ALR inh – inhibitors of human sulfhydryl oxidase ALR; inhibition, % (concentration not given with the values); 3.8% of 290,000 active; purified ALR, DTT oxidation, H2O2 HRP-luminol luminescence; P55789; AID 485317;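 active means mean replicate inhibition above about 79%, with every replicate also reaching it, limit read from the data; inconclusive means only one of the two criteria met; inactive means mean below limit and not every replicate reaching it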
CaV13 FRET inh – Primary screen for inhibitors of IQ motif and Ca2+-dependent inactivation inhibitor domain binding in CACNA1D, Förster resonance energy transfer in living cells, … | HEK cells, CFP/YFP FRET ICDI-IQ, plate reader, 10 min; percent FRET-ratio fall versus neutral wells | inhibition, % at 12.3 µM | AID 743397 | 0.098% of 340,000 active;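 active means mean replicate inhibition of at least 30% and at least 1% of replicates passing that level; inconclusive means only one of the two criteria is met; inactive means neither criterion is met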;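 further: 0% = median of the neutral control wells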
Starred values were filed as active, the others as inactive; u = inconclusive; x = no result shown.

SMILES | IDE inh | PolyA inhibitor | IDE cell activ | PfM18AAP inh | ALR inh | CaV13 FRET inh
CN(C)c1ccc(NC(=O)CSc2nnc(-c3cnccn3)n2C)cc1 | -3.6 | 6.8 | 1.6 | 13.8 | 99.3* | -2.2
Cc1nn(C)cc1CN(C)C(=O)c1cc(COc2ccc(F)cc2F)on1 | 5.2 | 0.3 | 2.1 | -22.3 | -0.2 | -4.3
Cc1ccc(C)c(-n2c(-c3csc(C)c3)n[nH]c2=S)c1 | 6.6 | x | -18.5 | -1.7 | 29.9 | -4.2
CC(C(=O)Nc1ccc(S(N)(=O)=O)cc1)N1CCc2ccccc21 (stereo unspecified) | 7.1 | 15.7 | 8.9 | -8.5 | 98.8* | -4.7
Fc1ccccc1NC(=S)NNc1ncc(C(F)(F)F)cc1Cl | 3.9 | 0.9 | 1.9 | 28.1* | 21.7 | -4.5
CCOC(=O)c1ccc(NC(=O)c2ccccc2C)cc1 | 9.3 | -19.5 | -2.8 | -2.5 | 0.2 | -4.9
O=[N+]([O-])c1ccc(CSC2=NCCS2)cc1 | -3.4 | 7.6 | 0.6 | 4.4 | 98.7* | -5.0
CCOC(=O)N1CCN(S(=O)(=O)c2ccc(C(=O)NNc3nc4ccc(Cl)cc4s3)cc2)CC1 | -2.9 | 5.2 | -0.1 | 6.8 | 98.3* | x
Cc1ccc(NC(=O)CSCc2ccco2)cc1 | -2.7 | 2.3 | 3.3 | 0.4 | 98.9* | -15.3
Oc1cccc(/C=N/c2c(-c3ccco3)nc3ccccn23)c1 | -1.5 | -10.8 | 4.0 | 10.2 | 11.1 | x
CC(=O)Nc1ccc(SCC(=O)c2cc(C)n(Cc3cccs3)c2C)cc1 | 3.5 | -19.4 | 3.8 | 21.6 | -11.0 | -2.7
COc1ccc(C(=O)OCC(=O)Nc2cccc(S(=O)(=O)N3CCCCCC3)c2)cc1[N+](=O)[O-] | x | x | -2.6 | x | x | -5.8
Oc1ccc(-c2nc3ncccn3c2Nc2ccc3c(c2)OCCO3)cc1 | -2.2 | 15.2 | 5.2 | 8.2 | 93.1* | -0.6
Cc1c(Cl)cccc1Nc1ccccc1C(=O)O | -3.3 | 14.1 | 6.9 | -12.6 | 97.9* | -4.4
COc1ccccc1NC(=O)C(=O)N/N=C/c1cccs1 | 0.1 | 18.0 | 8.6 | -4.4 | -2.8 | -19.2
CCC(=O)c1ccc(OCC(=O)OCC(=O)Nc2c(C)n(C)n(-c3ccccc3)c2=O)cc1 | 7.0 | 8.9 | 9.2 | x | -18.2 | -5.7
NC(=O)COc1ccccc1C(=O)O | -2.7 | -7.8 | 7.6 | 4.6 | 87.4* | -0.2
O=C(Nc1nnc(-c2ccccn2)o1)c1cccc(Cl)c1 | 2.1 | -2.8 | 5.8 | -20.9 | x | -3.8
CC1CCCN1c1ccnc2cc(Cl)ccc12 (stereo unspecified) | x | x | x | x | x | -9.9
Cc1ccc(N(C)S(=O)(=O)c2cccc(C(=O)OCC(=O)N3CCCC(C)C3)c2)cc1 (stereo unspecified) | 6.0 | x | 4.0 | x | 0.9 | -6.7
Cc1cc(=O)[nH]c(S/C=C/c2ccccc2)n1 | -0.5 | -25.3 | 1.5 | -1.9 | 98.4* | -6.6
CCC(C)NC(=O)CS(=O)(=O)Cc1nc(-c2cccc(OC)c2)oc1C (stereo unspecified) | 5.6 | 1.6 | 6.3 | 3.9 | 99.2* | 11.8
Cc1cc(=O)[nH]c(SCC(=O)Nc2ccc3c(c2)CCC3)c1C#N | -3.5 | x | 2.2 | x | 48.6 | -7.9
C[C@@H]1CCCCO[C@H](CN(C)C(=O)CCC(F)(F)F)[C@H](C)CN([C@@H](C)CO)C(=O)c2cc(NS(=O)(=O)c3ccc(Cl)cc3)ccc2O1 | x | x | x | x | x | -5.5
CC(=O)Nc1cccc(NC(=O)CSc2nccn2Cc2ccco2)c1 | 1.9 | -3.6 | 7.7 | -3.6 | 99.0* | x
SMILES | IDE inh | PolyA inhibitor | IDE cell activ | PfM18AAP inh | ALR inh | CaV13 FRET inh
O=S(=O)(c1ccccc1)N1CCCc2nc(-c3ccc(F)cc3)ccc21 | x | x | x | x | x | -3.6
CC1(C(=O)NS(=O)(=O)c2ccccc2C(F)(F)F)CCN1C(=O)CC1CCCC1 (stereo unspecified) | x | x | x | x | x | -9.4
COc1ccc(CN2C(=O)[C@@H]3C(c4ccc(F)cc4)=NO[C@@H]3C2=O)cc1 | 1.7 | x | -1.6 | -6.1 | 98.7* | x
CNC(=S)Nc1ccc2[nH]c(=O)[nH]c2c1 | 0.7 | -9.0 | -0.2 | 1.0 | 52.1 | -3.1
O=C(Oc1cccc(Nc2ncnc3ccccc23)c1)c1ccccc1Cl | -4.4 | -26.9 | -6.4 | -13.3 | -2.3 | -4.0
COC(=O)c1cc(C)sc1NC(=O)CN1CCN(C(=O)C2CCCO2)CC1 (stereo unspecified) | -12.7 | -23.4 | 3.4 | 1.3 | x | x
Brc1ccc(-c2nc3ncccn3c2Nc2ccc3c(c2)OCCO3)o1 | 0.5 | 5.6 | 6.9 | -13.9 | 98.5* | x
CC1(c2ccc(OC(F)F)cc2)NC(=O)N(CC(=O)N2c3ccccc3NC(=O)C2(C)C)C1=O (stereo unspecified) | 5.9 | x | 0.6 | x | x | -2.1
Cc1ccccc1OCC(=O)Nc1ccc(N2CCN(C(=O)c3ccco3)CC2)cc1 | 9.8 | -3.3 | 2.4 | 0.1 | 5.4 | -2.9
CCOC(=O)N1CCC(NC(=O)c2ccc3snnc3c2)CC1 | -1.3 | 3.0 | -2.6 | -0.8 | 97.9* | -6.0
O=C(O)CSc1nc(SCc2ccccc2Cl)nc2c1CCCC2 | -1.3 | 7.9 | 4.6 | -5.8 | 94.7* | -5.0
Cc1c(Br)cc(C(=O)NCc2ccco2)c(C)c1C | 9.3 | -2.7 | -3.5 | 0.6 | 98.1* | -4.6
CCn1cc(-c2ccccc2)c(C(=O)O)c1-c1ccc(OC)cc1 | 4.9 | -11.4 | 4.8 | x | 84.6* | -8.4
C/C(=C\c1ccc2c(c1)OCO2)C(=O)c1c(C)cc(C)[nH]c1=O | 3.5 | 17.1 | 1.1 | -9.7 | 3.5 | -3.9
Cc1ccc(-c2nc(CSCC(=O)NCCN3CCN(Cc4ccccc4)CC3)c(C)o2)cc1 | -2.3 | -5.1 | 3.8 | -7.4 | 99.1* | -4.1
O=C(Nc1ccc(N2CCOCC2)c(F)c1)c1cccs1 | 3.0 | -2.5 | 3.4 | -2.9 | 4.1 | x
COc1ccc(C(=O)OC(C)C(=O)NC2CCCc3ccccc32)cc1OC (stereo unspecified) | -2.3 | x | -0.7 | x | x | -2.8
O=C(Cn1cc2c(n1)CCCCC2)NCc1ccccc1 | -1.4 | -5.0 | 1.7 | x | x | 3.9
CCC(C)NC(=S)N1CCN(Cc2ccc3c(c2)OCO3)CC1 (stereo unspecified) | 2.8 | 18.1 | -1.4 | 0.8 | 0.6 | 133.3*
CCn1c(-c2ccc(F)cc2)n[nH]c1=S | 3.3 | 18.3 | -3.0 | 3.9 | -1.1 | -5.6
CC(=O)c1c(COC(=O)c2ccc(Cl)cc2)nc2ccccc2[n+]1[O-] | -5.7 | 90.1* | 6.3 | -7.3 | -13.9 | -4.8
Cc1ccc(-c2nc3ccccn3c2Nc2ccccc2)o1 | 1.2 | -3.1 | -4.9 | -46.9 | 98.9* | -4.2
CN(C)C=Nc1nonc1-c1ncn[nH]1 | -8.1 | -2.5 | 4.8 | 29.9* | -8.7 | -1.5
Cc1cccc(Cl)c1NC(=O)N1CCCN(c2nc3ccc(Cl)cc3s2)CC1 | 4.3 | -4.4 | 2.3 | -0.7 | -8.9 | -4.9
O=C(COC(=O)c1ccc(CO)cc1)Nc1ccc(OC(F)F)cc1 | 1.8 | -14.1 | 2.5 | -16.7 | 3.5 | -4.5
